BRCA1 expr up – increases BRCA1 expression | MCF7-BRCA1-FFLuc reporter, luminescence, 48 h; response scale: scaled: vehicle 0%, 10 µM genistein 100% | Potency, µM (titrated, usually from 46.1 µM), for inactives: top-dose activation, most hits filed as activators | hit rate 1.1% among 380,000; note: potency is the fitted concentration of half-maximal effect; nearly all actives have a fitted effect of over 80% in size
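Compounds are tested at multiple concentrations on MCF7 BRCA1-luciferase reporter cells seeded at 2000 per well; after 48 h, a single luminescence end-point is taken and curves fitted to the normalized data.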
TCR act – T cell receptor activation. primary human leukocytes, anti-CD3, IL-2 HTRF, 48 h. Potency, µM (doses to about 9.22 µM), for the others: at the highest dose activation of IL-2 secretion, most hits filed as activators. 330,000 tested, under 10 active. AID 504894; note: % of control where 0% means no effect
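IL-2 produced over 48 hr by a-CD3 bead-stimulated primary human leukocytes exposed to compounds was detected with a homogeneous time-resolved FRET immunoassay, 665nm acceptor signal after 320nm excitation.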
p53 reactivator – restores transcriptional activity of mutant p53. H1299 p53-A138V BP100-luciferase reporter, luminescence, 24 h. hit rate 0.063% among 320,000. Potency, µM (doses to about 92.2 µM), for inactives: at the highest dose activity change, positive = activation, usual class: activators; note: potency is the fitted concentration of half-maximal effect; % of control where 0% means no effect; nearly all actives have a fitted effect of over 45% in size
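p53-null H1299 cells stably carrying temperature-sensitive p53-A138V and a BP100-luciferase reporter were pinned with compounds (4-point, 1:5 series) and held 24 hrs at 37 deg C. Luminescence was read 10 min after detection reagent.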
IL-2 act – activators of IL-2 | IL-2 activation reporter assay, cell-based qHTS; stimulated with anti-CD3/CD4/CD28 beads; in transgenic mouse T cells | activation, % (series mostly up to about 46 µM) | hit rate 0.065% among 360,000 | AID 652025; in the data active = activation above about 50%; inconclusive = mostly about 30% to 49%; note: 0% is about no effect
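Quantitative HTS in unstimulated transgenic mouse T cells, with memory T cells as non-tolerant control and PMA/ionomycin as tolerance-bypass control. Compound pretreatment lasted 60 minutes before 18 h bead stimulation; EGFP/DsRed fluorescence read.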
Mito fusion act – mitochondrial division inhibition or fusion activation. AID 485298. Potency, µM (titrated, usually from 46.1 µM), for inactives: at the highest dose growth rescue (activation), actives largely listed as activators. hit rate 0.23% among 320,000. S. cerevisiae fusion-defective mutant growth rescue, CellTiterGlo 48 h; note: potency is the fitted concentration of half-maximal effect; % of control where 0% means no effect; nearly all actives have a fitted effect of over 45% in size
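S. cerevisiae fusion-defective temperature-sensitive mutants (e.g. fzo1-1, mgm1-5) grown 48 h at 37C in YPEG (ethanol/glycerol non-fermentable) medium with 23 nl compound per well; growth rescue read as CellTiterGlo luminescence.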
Active calls of the source: *; ? = inconclusive; · = no result given; [ ] = another dose, or the depositor's remark. Shown are actives, neighbours in structure and some others; about 1.3% of the full set was active somewhere. Unless noted, calls come from the whole dose curve; as a rule, active = well fitted curve in the direction sought with a large enough effect; inconclusive = small, poorly fitted or top-dose-only effect, or another doubt; inactive = no such curve, though single readings can be large; an effect the other way counts as inactive or inconclusive.

SMILES	BRCA1 expr up	TCR act	p53 reactivator	IL-2 act	Mito fusion act
CCN(C(=O)C(=O)c1c(C)[nH]c2ccccc12)c1ccccc1	3%	·	·	·	·
COc1cc2c(ccc3cc(OC)c(OC)c(O)c32)cc1O	-42%	-1%	-8%	0	-20%
CC1CCC(NC(=O)N(CCCl)N=O)CC1 (stereo not given)	5µM*	-4%	·	0	·
Cc1ccc(Sc2ccc(N3CCCC(C(=O)Nc4ccc(F)cc4)C3)nn2)cc1 (stereo not given)	-25%	·	·	·	·
Cc1ccccc1C(=O)Nc1cccc(-c2ccc(N3CCOCC3)nn2)c1	14µM*	2%	10%	-3	-2%
CCCCn1nc(NS(=O)(=O)c2cccc3nonc23)c2cc3cccc(C)c3nc21	8%	1%	9%	0	11µM*
O=C(CSc1nccn1-c1ccccc1)Nc1nc2ccccc2s1	11µM*	·	·	·	·
C/C(=N\OC(=O)c1ccc(Cl)cc1)c1sc(-c2ccccc2)nc1C	4µM*	3%	?	-6	1%
CCOC(=O)N1CCC(NC(=O)c2ccc3c(c2)N(Cc2ccc(F)cc2)C(=O)c2ccccc2S3=O)CC1 (stereo not given)	-48%	·	·	·	·
O=C(NC1CCCCC1)c1cc(-c2ccccc2O)on1	2µM*	-5%	?	1	-3%
Cn1cnc2cc(NCc3ccccc3Cl)ccc21	7.9µM*	-5%	21%	0	26%
S=C(S)OC1CC2CC1C1CCCC21 (stereo not given)	10%	-4%	·	0	18µM*
CC(=O)c1cccc(NC(=O)c2ccc3c(c2)CCCC3)c1	3.5µM*	0%	?	8	?
O=C(CBr)c1ccc(Oc2ccc(C(=O)C[n+]3ccccc3Cl)cc2)cc1	-6%	·	·	·	·
CCc1nonc1NC(=O)COc1ccc(Cl)c(C)c1	-28%	4%	3%	-1	9%
CSc1ccc(CCNC(=O)CCc2c(C)nc3c(-c4ccccc4)c(C)nn3c2C)cc1	-19%	·	·	·	·
S=C(NCc1ccccn1)Nc1ccc(Br)cc1Cl	11µM*	-4%	1%	3	8%
Cc1ccc(-c2csc3ncnc(Sc4nnnn4C4CC4)c23)cc1	-4%	·	·	·	·
Brc1ccc(C2=Nn3c(nnc3-c3n[nH]c4c3CCC4)SC2)cc1	-97%	1%	0%	0	16µM*
CCOC(=O)c1cc2ccc3ccccc3c2oc1=O	-13%	13%	-11%	0	-4%
Nc1ccc2nc(-c3ccccn3)[nH]c2c1	11µM*	-27%[46.1 µM]	?	1	-2%
COc1ccc(/C=C2\OC(=O)c3c(OC)cccc32)cc1OC	10µM*	2%	7%	0	-1%
COc1ccc(-c2csc(N3C(=O)CNC3=S)n2)cc1	?	-2%[46.1 µM]	16%	1	?
COc1cccc(N2C(=O)CSC23C(=O)N(CC(=O)Nc2cc(C)ccc2C)c2ccccc23)c1 (stereo not given)	-35%	·	·	·	·
Cc1cccc(OCCNc2ccc(C(F)(F)F)cc2[N+](=O)[O-])c1	3.2µM*	4%[46.1 µM]	5%	23	-1%
SMILES	BRCA1 expr up	TCR act	p53 reactivator	IL-2 act	Mito fusion act
CCOc1ccc(C(=O)Nc2ccc(Cl)cn2)cc1Cl	6.3µM*	4%	7%	0	7%
C1=Cc2ccccc2/C1=C\c1cc2c3c(c1)CCCN3CCC2	79%	·	·	·	·
O=C(Nc1ccc(Nc2ccccc2)cc1)c1ccc(Br)o1	?	3%	32µM*	7	20%
Cc1nn(C)c(Cl)c1S(=O)(=O)N(Cc1ccco1)c1ncnc2nc[nH]c12	8%	·	·	·	·
Cn1c(SCC(=O)c2ccccc2)nnc1-c1ccccn1	11µM*	-3%	10%	0	-7%
CC(C(=O)O)c1ccc(C(=O)c2ccccc2)s1 (stereo not given)	14µM*	-6%	10%	0	-1%
O=C(c1ccc(-c2ccccc2Cl)o1)N1CCCC(C(F)(F)F)C1 (stereo not given)	13µM*	19%	?	0	26%
N#C/C(=C/c1ccc(OCc2ccc(C(=O)O)cc2)cc1)C(=O)Nc1ccccc1	-2%	-3%	-1%	0	25%
Cc1ccc(C2=Nc3ccccc3N(C(=O)c3ccccc3)C(C)C2)cc1 (stereo not given)	-17%	-1%[46.1 µM]	-3%	0	20µM*
CCn1cc(/C=C/c2cc[n+](C)cc2)c2ccccc21	-70%	4%	-6%	113*	8%
COc1cc(S(=O)(=O)Nc2ccc(C)cc2)ccc1N=Cc1c(C)c(C#N)c(=O)n(C)c1O	18%	7%	-3%	448*	0%
CCCCc1ccc(NC(=O)COC(=O)c2ccccc2OCC(=O)Nc2ccc(Br)cc2)cc1	0%	·	·	·	·
Cc1nc(C#N)c(N/N=C/c2cccc(Cl)c2)o1	22µM*	0%	?	-3	0%
CCc1sc(C(=O)Nc2ccc(NC(C)=O)cc2)cc1C	15%	-9%[46.1 µM]	-10%	-1	4%
COc1ccc(CCNC(=O)c2cccn2C)cc1	2.8µM*	-10%	1%	-1	0%
COc1ccc2c(c1)CCC2=O	5%	·	·	·	·
Cc1cc(C(=O)N(C)C2CCCCC2)no1	-17%	1%	-2%	-3	0%
C/C=C(\C)NNC(=O)Cc1ccc(OC)cc1	-5%	·	·	·	·
COc1ccc2cc3c(N)c(C(=O)NCc4ccco4)sc3nc2c1	5.6µM*	·	-4%	1	29%
COc1ccc(-c2nnn(Cc3ccccc3)n2)cc1	10µM*	·	?	0	-4%
CCCCNC(=O)Cn1c(=O)cc(C)c2c(C)nn(-c3cccc(Cl)c3C)c21	0%	·	·	·	·
COCc1cc(C)nc2sc(C(=O)Nc3cccc(OC)c3)c(N)c12	2.5µM*	5%	-4%	0	3%
Cc1ccccc1Nc1nc(N)nc(COC(=O)c2ccc(O)cc2)n1	-18%	-7%[46.1 µM]	2%	0	-5%
c1csc(-c2nc3ccccc3s2)c1	7.9µM*	5%	25%	0	-2%
O=C(/C=C/c1ccccc1Cl)NCc1ccccc1	50%	-4%	-3%	-2	-2%
SMILES	BRCA1 expr up	TCR act	p53 reactivator	IL-2 act	Mito fusion act
Cc1cccc(NC(=O)c2ccc(OC3CSC3)cc2)c1	11µM*	3%[46.1 µM]	?	0	8%
O=C(O)CCc1cccc2ccccc12	0%	·	·	·	·
Cc1ccc(-c2nc3cc(Cl)ccc3o2)cc1NC(=O)COc1ccccc1C	2%	·	·	·	·
Cc1ccccc1Nc1nc(N)nc(CSCc2c(C)noc2C)n1	-23%	4%	-2%	-1	1%
CCc1noc(-c2ccc(N3CCCCC3)c([N+](=O)[O-])c2)n1	7.1µM*	·	·	·	·
O=C(CCSc1ccc(Cl)cc1)N1CCOCC1	7.9µM*	0%[46.1 µM]	?	-1	-5%
Brc1cccc[n+]1CCCC[n+]1ccccc1Br	0%	·	·	·	·
Cc1cccc(-n2ncc3c(NCCCO)ncnc32)c1	?	3%	?	1	0%
O=C(COc1ccc(Cl)cc1Cl)Nc1ccc(-c2ccc(N3CCOCC3)nn2)cc1	86%	-3%	7%	-1	3%
O=c1c(=Nc2ccccc2O)c(=O)c2ccccc12	11µM*	-22%	11%	1	1%

Bioassay records (PubChem)
